# According to PubChem BioAssay (NCATS):
# Several values for one entry are separate records, joined by “and”; a condition that tells them apart may be missing. Identical values can stand only once. Records with an inconclusive call do not appear. Where a call stands in place of a potency, no number is given. Activity calls are given as the source filed them. Unless noted, the call rests on the fitted dose curve; in most records, active means well fitted curve in the direction sought with a large enough effect; inconclusive means small, poorly fitted or top-dose-only effect, or another doubt; inactive means no such curve, though single readings can be large; an effect the other way counts as inactive or inconclusive.
# Columns and labels:
# [1] = qHTS Assay for Lipid Storage Modulators (AID 1519; calls by dose curve); details: Drosophila S3 cells, BODIPY lipid droplet/cell ratio, laser cytometry, cells loaded with oleic acid
# In short: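 Cells seeded at 5,000 per well were treated with compounds over a concentration series and loaded with oleic acid (400 uM, as added). Lipid droplet fluorescence (488 nm excitation, 500-530 nm channel) was read by laser-scanning cytometry and normalized to 20 uM Triacsin C.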
# [2] = target: DNA repair nuclease/redox regulator APEX1 (Homo sapiens) (UniProt P27695); experiment: qHTS Validation Assay for Inhibitors of the Human Apurinic/apyrimidinic Endonuclease 1 (APE1) (AID 1705;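 further: TAMRA fluorescence gain over two minutes as APE1 cuts a quenched THF abasic duplex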); details: purified APE1 endonuclease activity, fluorescence, titration; series mostly up to 57.1 µM
# Chain of DNA repair nuclease/redox regulator APEX1 (Homo sapiens) (P27695 whole entry, looked up): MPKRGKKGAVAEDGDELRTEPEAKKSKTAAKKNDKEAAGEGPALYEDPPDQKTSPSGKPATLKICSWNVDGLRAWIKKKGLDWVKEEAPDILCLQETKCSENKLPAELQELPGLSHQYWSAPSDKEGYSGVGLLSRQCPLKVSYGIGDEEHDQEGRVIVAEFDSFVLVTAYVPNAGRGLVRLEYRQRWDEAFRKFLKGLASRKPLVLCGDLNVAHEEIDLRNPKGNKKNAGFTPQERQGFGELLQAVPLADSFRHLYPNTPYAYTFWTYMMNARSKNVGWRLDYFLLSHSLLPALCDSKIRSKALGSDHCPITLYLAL
# In short: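 qHTS, 1536-well. APE1 + cpd 15 min RT → 50 nM TAMRA/BHQ-2 THF-abasic dsDNA substrate → kinetic fluorescence, 3 reads/60 s; delta(read3−read1) = reaction progress. No-enzyme buffer = negative control.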
# [3] = Counterscreen for APE1 Inhibitors: Fluorescent Dye Displacement Validation Assay (AID 1707); details: fluorescent dye displacement from DNA; series mostly up to 57.1 µM
# In short: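 Assay buffer: Tris-HCl pH7.5 with 50mM NaCl, 2 mM MgCl2, 0.01% Tween-20. Dye 250 nM, duplex 50 nM final. Readout: decrease in ThO endpoint fluorescence, 480 nm excitation, 540 nm emission.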
# [4] = target: Endonuclease 4 (Escherichia coli (strain K12)) (UniProt P0A6C1); experiment: Counterscreen for APE1 Inhibitors: qHTS Validation Assay for Inhibitors of Endonuclease IV (AID 1708); details: E. coli endonuclease IV, DNA cleavage fluorescence; series mostly up to 57.1 µM
# In short: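 Enzymatic AP-site incision assay using a double-stranded THF substrate labelled with TAMRA and BHQ-2; released fluorescence signals activity. Enzyme 2 nM, substrate 50 nM, 15 min compound preincubation.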
# [5] = qHTS for differential inhibitors of proliferation of Plasmodium falciparum line 7G8 (AID 1815); details: Plasmodium falciparum 7G8 proliferation inhibition; series mostly up to 28.7 µM;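 further: parasite growth measured after three days of incubation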; further: potency means the concentration at half of the fitted maximal effect
# [6] = qHTS for differential inhibitors of proliferation of Plasmodium falciparum line GB4 (AID 1816); details: Potency: Plasmodium falciparum GB4 proliferation inhibition; series mostly up to 28.7 µM;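 further: parasite growth measured after 72 h incubation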; further: potency means the concentration at half of the fitted maximal effect
# [7] = qHTS for differential inhibitors of proliferation of Plasmodium falciparum line 3D7 (AID 1876); further: potency means the concentration at half of the fitted maximal effect; details: P. falciparum 3D7 proliferation inhibition; series mostly up to 28.7 µM
# [8] = qHTS for differential inhibitors of proliferation of Plasmodium falciparum line D10 (AID 1877); details: series mostly up to 28.7 µM;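 further: parasites grown with compound for 72 h before DNA staining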; further: potency means the concentration at half of the fitted maximal effect
# [9] = qHTS for differential inhibitors of proliferation of Plasmodium falciparum line Dd2 (AID 1882); details: Potency: Plasmodium falciparum Dd2 proliferation inhibition; series mostly up to 28.7 µM; further: nearly all actives have a fitted effect of over 65% in size; further: potency means the concentration at half of the fitted maximal effect;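 on activity change, negative = inhibition: compound exposure of 72 h on infected erythrocytes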
# In short: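 SYBR Green I DNA fluorescence read-out, ex 485/em 535 nm. Signals were normalized to 0.29 uM artemisinin and DMSO wells, then corrected using vehicle-only plates flanking each stack. Parasite growth ran 72 h in erythrocytes before lysis.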
# [10] = qHTS for differential inhibitors of proliferation of Plasmodium falciparum line W2 (AID 1883); details: Potency: Plasmodium falciparum W2 proliferation inhibition; series mostly up to 28.7 µM;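 further: parasites grown with compound for 72 h before lysis and staining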; further: potency means the concentration at half of the fitted maximal effect
# [11] = measured here: cell count channel max response
# [12] = measured here: lipid channel max response
SMILES,"activity change, negative = inhibition ([1]; at 57.5 µM (top of the series))","max response [1, 11]","max response [1, 12]",Potency [2],outcome [3],Potency [4],Potency [5],Potency [6],Potency [7],Potency [8],Potency [9],Potency [10],"activity change, negative = inhibition ([1]; at 25.7 µM (top of the series))"
CCCCCN(CCCCC)C(=O)C(CCC(=O)O)NC(=O)c1ccc(Cl)c(Cl)c1 (centres undefined),2.8% (inactive),-5.79%,-4.23%,inactive,inactive,inactive,inactive,inactive,inactive,inactive,inactive,inactive,
O=C1NCN(c2ccccc2)C12CCN(CCCC(c1ccc(F)cc1)c1ccc(F)cc1)CC2,,-19.4%,-26.6%,inactive,inactive,,4.47 µM (active),8.91 µM (active),2 µM (active),10 µM (active),8.91 µM (active),2.82 µM (active),-8.24% (inactive)
C[N+](C)(C)CCCCCCCCCC[N+](C)(C)C,,-13.2%,-14.8%,,inactive,inactive,,,,,,,-3.64% (inactive)
COCCc1ccc(OCC(O)CNC(C)C)cc1 (centres undefined),2.43% (inactive),-17.2%,-15.7%,,inactive,inactive,inactive,,inactive,inactive,inactive,,
CCn1ccnc1CC1COc2ccccc2O1 (centres undefined),1.49% (inactive),56.5%,60.7%,,inactive,inactive,,,inactive,inactive,inactive,10 µM (active),
OCCN1CCN(CCCN2c3ccccc3C=Cc3ccccc32)CC1,-1.21% (inactive),45.9%,45.9%,,inactive,inactive,3.16 µM (active) and 3.98 µM (active),5.01 µM (active) and 4.47 µM (active),11.2 µM (active) and 8.91 µM (active),10 µM (active),5.62 µM (active) and 7.94 µM (active),2.51 µM (active) and 2.24 µM (active),
C[C@]12CCC(=O)C=C1CC[C@@H]1[C@@H]2CC[C@@]2(C)[C@H]1CC[C@]2(O)C(=O)CO,-0.711% (inactive),15.6%,12.1%,inactive,inactive,inactive,,,,,inactive,,
CCOC(=O)C1=C(C)NC(C)=C(C(=O)OC)C1c1cccc([N+](=O)[O-])c1 (centres undefined),1.63% (inactive),-3.59%,-4.4%,inactive,inactive,inactive,11.2 µM (active),12.6 µM (active),8.91 µM (active),12.6 µM (active),,6.31 µM (active),
Cc1ccc(=O)n(-c2ccccc2)c1,1.81% (inactive),6.64%,9.28%,,inactive,inactive,inactive,inactive,inactive,inactive,inactive,inactive,
NC(=O)N1c2ccccc2C=Cc2ccccc21,,-0.817%,-5.44%,,inactive,inactive,inactive,inactive,inactive,inactive,inactive,,-0.889% (inactive)
N[C@@H](COP(=O)(O)O)C(=O)O,3.29% (inactive) and -0.662% (inactive),18.8% and -18.9%,26.3% and -20.3%,inactive,inactive,,inactive,inactive,inactive,inactive,inactive,,
CNC1(C)C2CCC(C2)C1(C)C (centres undefined),2.62% (inactive),45.4%,47.5%,inactive,inactive,inactive,inactive,12.6 µM (active),inactive,inactive,inactive,8.91 µM (active),
Cc1scc2c1N(C(=O)CN1CCN(C)CC1)c1ccccc1NC2=O,0.86% (inactive) and 1.7% (inactive) and 0.0907% (inactive),-8.48% [middle of 4 runs],,inactive,inactive,inactive,,,,,inactive,,-2.57% (inactive)
CC(=O)OC(C)C[N+](C)(C)C (centres undefined),7.3% (inactive),18.4%,29.3%,inactive,inactive,inactive,inactive,inactive,inactive,inactive,inactive,inactive,
CC(N=C(NC#N)Nc1ccncc1)C(C)(C)C (centres undefined),13.9% (inactive) and 0.102% (inactive),1.72% and -23.9%,14.8% and -22.8%,inactive,inactive,inactive,,,,,inactive,11.2 µM (active),
COc1ccc(CN(CCN(C)C)c2ccccn2)cc1,2.66% (inactive) and 4.86% (inactive) and -0.667% (inactive),5.42% [middle of 4 runs],,inactive,inactive,inactive,,8.91 µM (active),inactive,inactive,,5.62 µM (active),1.57% (inactive)
CCCN(CCC)CCc1cccc2c1CC(=O)N2,5.49% (inactive),9.72%,11.6%,,inactive,inactive,inactive,inactive,inactive,inactive,inactive,,
CCCN(CCC)C(=O)C(CCC(=O)O)NC(=O)c1ccccc1 (centres undefined),2.72% (inactive),19.5%,23.3%,inactive,inactive,,inactive,inactive,inactive,inactive,inactive,inactive,

SMILES,"activity change, negative = inhibition ([1]; at 57.5 µM (top of the series))","max response [1, 11]","max response [1, 12]",Potency [2],outcome [3],Potency [4],Potency [5],Potency [6],Potency [7],Potency [8],Potency [9],Potency [10],"activity change, negative = inhibition ([1]; at 25.7 µM (top of the series))"
NC/C=C/C(=O)O,6.98% (inactive),5.6%,13.9%,inactive,inactive,inactive,inactive,inactive,inactive,inactive,inactive,inactive,
c1cc(CN2CCCCC2)cc(OCCCNc2nc3ccccc3s2)c1,-4.93% (inactive),18.9%,13%,inactive,inactive,,7.08 µM (active),6.31 µM (active),2.51 µM (active),8.91 µM (active),7.08 µM (active),2.51 µM (active),
COc1cc(Cc2cnc(N)nc2N)cc(OC)c1OC,,-1.95%,-5.27%,,inactive,inactive,,,,,,,-1.74% (inactive)
OC(CCN1CCCCC1)(c1ccccc1)C1CCCCC1 (centres undefined),1.74% (inactive),-10.4%,-6.71%,,inactive,inactive,,10 µM (active),10 µM (active),12.6 µM (active),3.55 µM (active),3.16 µM (active),
CCN1CCC[C@H]1CNC(=O)c1c(O)c(Cl)cc(Cl)c1OC,1.67% (inactive) and 3.44% (inactive),12.1% and 6.79%,12.8% and 10.2%,,inactive,inactive,inactive,inactive,inactive,inactive,inactive,,
C=CCc1ccccc1OCC(O)CNC(C)C (centres undefined),0.138% (inactive),11.7%,12.4%,inactive,inactive,inactive,3.55 µM (active),1.58 µM (active),10 µM (active),12.6 µM (active),8.91 µM (active),2.24 µM (active),
NC(Cc1ccc(Cl)cc1)C(=O)O (centres undefined),7.45% (inactive),16.7%,25.4%,,inactive,,inactive,inactive,inactive,inactive,inactive,inactive,
COCCOC(=O)C1=C(C)NC(C)=C(C(=O)OC(C)C)C1c1cccc([N+](=O)[O-])c1 (centres undefined),10.8% (inactive) and 3.42% (inactive),12.3% and 59.2%,26.9% and 56.5%,inactive,inactive,,4.47 µM (active),10 µM (active),7.94 µM (active),12.6 µM (active),,6.31 µM (active),
C[N+](C)(C)CCOC(N)=O,,10.4%,11.4%,inactive,inactive,inactive,inactive,inactive,inactive,inactive,inactive,inactive,1.99% (inactive)
CC(C)[N+](C)(CCOC(=O)C1c2ccccc2Oc2ccccc21)C(C)C,,-9.66%,-8.2%,,inactive,inactive,12.6 µM (active),10 µM (active),3.98 µM (active),11.2 µM (active),,8.91 µM (active),0.9% (inactive)
CCN(CC)CCNC(=O)c1ccc(NC(C)=O)cc1,5.92% (inactive) and 1.04% (inactive),-2.69% and -11.3%,6.2% and -12.1%,inactive,inactive,inactive,inactive,inactive,inactive,inactive,inactive,inactive,
c1ccc2c(c1)CCCC2C1=NCCN1 (centres undefined),,,,inactive,inactive,inactive,inactive,,inactive,inactive,inactive,,
O=c1[nH]c(=O)n([C@H]2C[C@H](O)[C@@H](CO)O2)cc1Br,,,,inactive,inactive,inactive,inactive,inactive,inactive,inactive,inactive,inactive,
NC(=O)c1ncn([C@@H]2O[C@H](CO)[C@@H](O)[C@H]2O)c1O,,,,inactive,inactive,inactive,inactive,inactive,inactive,inactive,inactive,inactive,
CC(=O)Oc1cc(C(C)C)c(OCCN(C)C)cc1C,,,,inactive,inactive,inactive,,,inactive,inactive,,7.94 µM (active),
C[C@]12CCC(=O)C=C1CC[C@@H]1[C@@H]2C(=O)C[C@@]2(C)[C@H]1CC[C@]2(O)C(=O)CO,,,,inactive,inactive,inactive,inactive,inactive,inactive,inactive,inactive,,
COCC(=O)O[C@]1(CCN(C)CCCc2nc3ccccc3[nH]2)CCc2cc(F)ccc2[C@@H]1C(C)C,-12.5% (inactive),-3.1%,-16.1%,,inactive,,2.24 µM (active),0.141 µM (active),3.16 µM (active),8.91 µM (active),1.26 µM (active),0.501 µM (active),
